A selection: hits, their analogues and other compounds. The true share with any hit is near 1.5%.
eLon inh – inhibitors of E. coli Lon protease, primary screen, biochemical, fluorescence polarization | P0A9M0 | purified E. coli Lon protease | inhibition, % at 7.94 µM | 360,000 tested, 0.42% active | AID 602123, 2011; in the data active = inhibition above about 13%, passing the limit was not always enough;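 note: 0% = enzyme with probe and DMSO and 100% = no enzyme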
EBV gp42 inh – Epstein-Barr virus gp42 inhibitors, primary screen, biochemical, uHTS, fluorescence polarization; 220,000 tested, 0.42% active; Glycoprotein 42 (Epstein-Barr virus (strain AG876)), Q1HVG2; Fluorescence polarization binding assay, mP read-out; inhibition, % (tested at 21.74 µM); in the data active = inhibition above about 50%
Target sequence (Q1HVG2 whole entry, looked up): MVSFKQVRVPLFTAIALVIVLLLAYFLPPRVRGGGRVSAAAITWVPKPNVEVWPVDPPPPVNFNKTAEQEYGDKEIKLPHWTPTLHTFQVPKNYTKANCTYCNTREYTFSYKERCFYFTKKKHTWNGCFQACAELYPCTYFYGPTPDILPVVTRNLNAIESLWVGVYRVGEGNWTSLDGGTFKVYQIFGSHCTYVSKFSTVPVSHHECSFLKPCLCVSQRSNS
MCL1-BIM inh – inhibitors of MCL1 binding to BIM-BH3, primary screen, biochemical, fluorescence polarization; GST-MCL1 / FITC-Bim-BH3 fluorescence polarization; Induced myeloid leukemia cell differentiation protein Mcl-1 (Homo sapiens), Q07820; 320,000 tested, 0.68% active; inhibition, % at 10.9 µM;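 active = inhibition above the mean inhibition of all tested compounds plus 3 SD, set per campaign, cut at about 40% in these data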;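 note: 0% = DMSO wells and 100% = unlabeled Bim-BH3 peptide control; higher means more loss of mP so more displacement of Bim peptide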
BCLXL inh – inhibitors of human Bcl-xL, primary screen, biochemical, fluorescence polarization, HTS. 320,000 tested, 0.7% active. Bcl-2-like protein 1 (Homo sapiens), Q07817. GST-Bcl-xL / FITC-Bim BH3 peptide fluorescence polarization. inhibition, % at 10.9 µM. AID 2129, 2009;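 active = inhibition above the mean of all tested compounds plus 3 SD, cutoff set per campaign, cut at about 30% in these data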;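 note: 0% = DMSO wells and 100% = unlabeled Bim-BH3 peptide competitor; inhibitors lower millipolarization by displacing the labeled peptide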
Target sequence (Q07817 whole entry, looked up): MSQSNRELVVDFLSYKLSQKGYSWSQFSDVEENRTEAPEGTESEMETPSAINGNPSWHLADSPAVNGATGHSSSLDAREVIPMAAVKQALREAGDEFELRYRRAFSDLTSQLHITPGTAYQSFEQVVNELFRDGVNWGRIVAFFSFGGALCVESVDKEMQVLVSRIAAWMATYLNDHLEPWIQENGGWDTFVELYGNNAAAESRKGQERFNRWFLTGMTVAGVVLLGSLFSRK
MEX-5 binding – MEX-5 zinc finger RNA-binding disruptors – biochemical, C. elegans, fluorescence polarization, MLPCN library, primary screen | Zinc finger protein mex-5 (Caenorhabditis elegans), Q9XUB2 | MEX-5/FITC-TCR2 RNA binding; hits give low values | activity score (negative = inhibition of binding), % at 10 µM | 300,000 tested, 0.38% active | AID 1832, 2009;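 active = inhibition past about -25% in most replicates, and total fluorescence under double the plate's negative control median, limit read from the data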;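 note: 0% = DMSO and -100% = 5 µM competing unlabeled TCR2 RNA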
GLD-1 RNA inh – GLD-1/TGE RNA complex disruptors, primary screen, biochemical, fluorescence polarization | Female germline-specific tumor suppressor gld-1 (Caenorhabditis elegans), Q17339 | purified GLD-1 + fluorescein TGE RNA | inhibition, % at 5.96 µM | 320,000 tested, 0.44% active;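 active = percent inhibition above a per-plate cutoff, the plate mean of test compounds plus 3 SD, cut at about 30% in these data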;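 note: 0% = DMSO wells with GLD-1 and probe and 100% = wells lacking GLD-1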
Bcl-xL conf – Bcl-xL inhibitors blocking Bim BH3 binding, confirmation, counter-screen for MCL1 inhibitor project, biochemical, fluorescence polarization; GST-Bcl-xL / FITC-Bim BH3 peptide FP binding; shares compounds with MCL1-BIM inh; 1,700 tested, 54% active; AID 2166, 2009; inhibition, % at 10.9 µM;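 active = inhibition above a cutoff equal to the mean inhibition of all tested compounds plus 3 SD, cut at about 30% in these data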;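 note: 0% = DMSO wells and 100% = unlabeled Bim BH3 control peptide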
MCL1 BIM confirm – inhibitors of MCL1 binding to BIM-BH3, confirmation, biochemical, fluorescence polarization, triplicate; shares compounds with MCL1-BIM inh; GST-MCL1 / FITC-Bim-BH3 fluorescence polarization; inhibition, % at 10.9 µM; 1,700 tested, 61% active; AID 2168, 2009;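 active = inhibition above the average of all tested compounds plus 3 SD, cut at about 40% in these data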;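 note: 0% = DMSO wells and 100% = unlabeled Bim-BH3 control peptide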
The depositor's hits bear a star.

O=C(CSc1nnc(-c2ccncc2)n1-c1ccccc1)NCC1CCCO1 (stereo not drawn) was read as eLon inh -2, MCL1-BIM inh -4, BCLXL inh -2 and GLD-1 RNA inh 7.
`O=c1[nH]c(Nc2ccccc2)cc2cc(Br)ccc12` gave eLon inh -24, MCL1-BIM inh 9, BCLXL inh 12, MEX-5 binding 1 and GLD-1 RNA inh 3.
`COc1ccc(-n2c(=O)/c(=C\c3cccs3)s/c2=C(/C#N)C(=O)NCCN2CCOCC2)cc1` gave eLon inh -88, EBV gp42 inh -69, MCL1-BIM inh -36, BCLXL inh -21, MEX-5 binding -11 and GLD-1 RNA inh -5.
COc1cccc(OC)c1C(=O)Nc1ccncc1 was read as eLon inh 2, MCL1-BIM inh -1, BCLXL inh 1, MEX-5 binding 2 and GLD-1 RNA inh 3.
`CCOc1ccccc1NC(=O)C(C)N1C(=O)c2ccccc2S1(=O)=O` (stereo not drawn) gave eLon inh -11, MCL1-BIM inh 7, BCLXL inh 0, MEX-5 binding 3 and GLD-1 RNA inh -3.
`N#C/C(=C\c1ccc[nH]1)C(=O)Nc1ccccc1Cl` gave eLon inh -6, MCL1-BIM inh 47*, BCLXL inh 52*, MEX-5 binding 1, GLD-1 RNA inh 12, Bcl-xL conf 26 and MCL1 BIM confirm 33.
For Cc1ccc(C)c(S(=O)(=O)C(C#N)c2nc3ccccc3nc2N2CCCC2)c1 (stereo not drawn) the results were eLon inh -15, EBV gp42 inh 110*, MCL1-BIM inh 78*, BCLXL inh 77*, MEX-5 binding -8, GLD-1 RNA inh 51*, Bcl-xL conf 22 and MCL1 BIM confirm 12.
CC(C)=C[C@H]1C[C@H](C)[C@H]2CC[C@H](C)c3c(O[C@@H]4OC[C@@H](O)[C@H](O)C4O)c(O)c(C)c1c32 (stereo partly drawn) was read as eLon inh 3 and GLD-1 RNA inh 5.
Cc1ccc2nc3c(cc(C(=O)NCc4ccco4)c(=N)n3Cc3ccco3)c(=O)n2c1 was read as eLon inh -3, EBV gp42 inh -7, MCL1-BIM inh 58*, BCLXL inh 30, MEX-5 binding -2, GLD-1 RNA inh 0, Bcl-xL conf 13 and MCL1 BIM confirm 7.
c1coc(-c2nnc(-c3ccco3)nn2)c1 was read as eLon inh 2, MCL1-BIM inh 75*, BCLXL inh 43*, MEX-5 binding -59*, GLD-1 RNA inh 8, Bcl-xL conf 39* and MCL1 BIM confirm 68*.
For O=C(C[n+]1cc(Br)cc2ccccc21)c1ccc(Br)cc1 the results were eLon inh -21, MCL1-BIM inh 94*, BCLXL inh 58*, MEX-5 binding 0, GLD-1 RNA inh -21, Bcl-xL conf 55* and MCL1 BIM confirm 74*.
O=C1ON=C(c2ccccc2)/C1=C/c1ccco1 was read as eLon inh -65, EBV gp42 inh -10, MCL1-BIM inh -13, BCLXL inh -2, MEX-5 binding -6 and GLD-1 RNA inh 2.
COc1cccc(C(=O)Nc2ccncc2)c1 was read as EBV gp42 inh -6, MCL1-BIM inh 45*, BCLXL inh 7, MEX-5 binding -1, GLD-1 RNA inh 10, Bcl-xL conf -1 and MCL1 BIM confirm 3.

Screening data: PubChem, several laboratories
